# Inconclusive results are not listed. Calls of active or inactive are those of the source.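 Rule for the calls, unless noted: active = compounds killing one labelled cell type while sparing the other, by normalised counts and ratio limits, not self-fluorescent; inactive = the rest.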
# Assays:
# [1] = modulation of C. elegans fzo-1 (AID 1259413; call rule not given here;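 note: fzo-1 mutant C. elegans worms in liquid wells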); details: C. elegans fzo-1 modulator screen, mean read-out; stronger effect = higher value
# [2] = tested on: Aerobactin synthetase IucA (Klebsiella pneumoniae); test: inhibition of K. pneumoniae IucA enzyme – biochemical, Tocris library, absorbance (AID 1345561; call rule not given here;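 note: 100% = enzyme without compound and 0% = no enzyme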); details: purified IucA enzyme assay, absorbance (OD) read-out; stronger effect = lower value;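 tested at 8 µM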
# [3] = viability loss in pontine glioma line – cell-based, SU-DIPG-XVII, MIPE5.0, CellTiter-Glo, qHTS, dose response (AID 1347060; cut-off not given, nearly all actives have AC50 up to about 26 µM); details: CellTiter-Glo ATP luminescence
# [4] = viability loss in pontine glioma line – cell-based, JHH-DIPG-1, MIPE4.0, CellTiter-Glo, qHTS, dose response (AID 1347062; cut-off not given, nearly all actives have AC50 up to about 27 µM;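 for AC50: cells exposed to compound for two days before readout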); details: JHH-DIPG-1 viability, CellTiter-Glo ATP luminescence
# [5] = viability loss in pontine glioma line – cell-based, SU-DIPG-XIII, MIPE5.0, CellTiter-Glo, qHTS, dose response (AID 1347064; cut-off not given, nearly all actives have AC50 up to about 23 µM); details: CellTiter-Glo ATP luminescence
# [6] = viability loss in pontine glioma line – cell-based, SU-DIPG-IV, MIPE4.0, CellTiter-Glo, qHTS, dose response (AID 1347063; cut-off not given, nearly all actives have AC50 up to about 30 µM;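 note: compound exposure lasted 48 hours before the viability readout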); details: CellTiter-Glo ATP luminescence
# [7] = EMT-state selective cytotoxicity in co-culture – imaging, PC-3E GFP, TEM4-18 mCherry, primary screen (AID 1345086); details: PC-3E GFP / TEM4-18 mCherry co-culture, imaging cell counts, at 1 µM; for red/green cell ratio (normalised): actives lie on both sides, counts scaled to control wells, 1 = unselective;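 for all read-outs here: cells exposed to compound for 72 h before imaging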;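 for red/green cell ratio (normalised): normalised mesenchymal count divided by normalised epithelial count so high means epithelial killing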
# [8] = viability loss in pontine glioma line – cell-based, SU-DIPG-XIII, MIPE4.0, CellTiter-Glo, qHTS, dose response (AID 1347061; cut-off not given, nearly all actives have AC50 up to about 37 µM;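 note: cells exposed to compound for 48 hours before readout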); details: CellTiter-Glo ATP luminescence
# [9] = measured here: epithelial PC-3E GFP cell survival
# [10] = measured here: mesenchymal TEM4-18 mCherry cell survival
smiles,measurement,setting,value
O=C(c1ccc(F)cc1)C1CCN(CCn2c(=S)[nH]c3ccccc3c2=O)CC1,mean signal,[1],246 (inactive)
same,remaining activity,[2],106% (inactive)
Cc1nc2ccc(CN(C)c3ccc(C(=O)N[C@@H](CCC(=O)O)C(=O)O)s3)cc2c(=O)[nH]1,mean signal,[1],269 (inactive)
same,outcome,[3],inactive
same,outcome,[4],inactive
same,outcome,[5],inactive
CN(C)CCCSc1ccccc1NC(=O)/C=C/c1ccccc1,mean signal,[1],241 (inactive)
same,remaining activity,[2],115% (inactive)
NS(=O)(=O)Cc1noc2ccccc12,mean signal,[1],260 (inactive)
same,remaining activity,[2],96.2% (inactive)
CN(CCCN1c2ccccc2CCc2ccccc21)CC(=O)c1ccc(Cl)cc1,mean signal,[1],194 (inactive)
same,remaining activity,[2],113% (inactive)
COc1cc(C(=O)NS(=O)(=O)c2ccccc2C)ccc1Cc1cn(C)c2ccc(NC(=O)OC3CCCC3)cc12,mean signal,[1],223 (inactive)
same,outcome,[3],inactive
same,AC50,[6],20.9 µM (active)
Cc1ccsc1C(=CCCN1CCC[C@@H](C(=O)O)C1)c1sccc1C,mean signal,[1],213 (inactive)
same,outcome,[3],inactive
same,outcome,[5],inactive
CCOC(=O)[C@H](CCc1ccccc1)N[C@@H](C)C(=O)N1[C@H](C(=O)O)C[C@@H]2CCC[C@@H]21,mean signal,[1],226 (inactive)
same,red/green cell ratio (normalised),[7],0.83 (inactive)
same,normalised cell number,[7]; [9],1.1
same,normalised cell number,[7]; [10],0.91
same,AC50,[8],8.33 µM (active)
same,AC50,[4],16.6 µM (active)
same,AC50,[6],5.9 µM (active)
same,outcome,[5],inactive
Cc1ccnc2c1NC(=O)c1cccnc1N2C1CC1,mean signal,[1],208 (inactive)
same,red/green cell ratio (normalised),[7],0.79 (inactive)
same,normalised cell number,[7]; [9],1.34
same,normalised cell number,[7]; [10],1.05
same,AC50,[6],16.6 µM (active)
Cc1cn([C@H]2C=C[C@@H](CO)O2)c(=O)[nH]c1=O,mean signal,[1],233 (inactive)
same,red/green cell ratio (normalised),[7],0.8 (inactive)
same,normalised cell number,[7]; [9],1.35
same,normalised cell number,[7]; [10],1.09
same,outcome,[8],inactive
same,outcome,[4],inactive
same,outcome,[6],inactive
Nc1ccn([C@H]2CC[C@@H](CO)O2)c(=O)n1,mean signal,[1],305 (inactive)
same,red/green cell ratio (normalised),[7],0.76 (inactive)
same,normalised cell number,[7]; [9],1.16
same,normalised cell number,[7]; [10],0.88
same,outcome,[6],inactive
COc1ccc(CN(CCN(C)C)c2ncccn2)cc1,red/green cell ratio (normalised),[7],1.15 (inactive)
same,normalised cell number,[7]; [9],1.04
same,normalised cell number,[7]; [10],1.2
CN(C)/N=N/c1nc[nH]c1C(N)=O,red/green cell ratio (normalised),[7],0.71 (inactive)
same,normalised cell number,[7]; [9],1.47
same,normalised cell number,[7]; [10],1.04
Cc1cc(N)c2ccccc2[n+]1CCCCCCCCCC[n+]1c(C)cc(N)c2ccccc21,red/green cell ratio (normalised),[7],0.87 (inactive)
same,normalised cell number,[7]; [9],1.15
same,normalised cell number,[7]; [10],1
Cc1cc(CC(=O)O)n(C)c1C(=O)c1ccc(Cl)cc1,red/green cell ratio (normalised),[7],0.89 (inactive)
same,normalised cell number,[7]; [9],1.1
same,normalised cell number,[7]; [10],0.98
CCOc1cc(N)c(Cl)cc1C(=O)NCC1CN(Cc2ccc(F)cc2)CCO1 (stereo not given),mean signal,[1],261 (inactive)
same,outcome,[8],inactive
same,outcome,[4],inactive
same,outcome,[6],inactive
same,outcome,[5],inactive
CN(C)CCCN1c2ccccc2Sc2ccc(C(F)(F)F)cc21,red/green cell ratio (normalised),[7],1.26 (inactive)
same,normalised cell number,[7]; [9],0.93
same,normalised cell number,[7]; [10],1.17
CCCCC1(COC(=O)CCC(=O)O)C(=O)N(c2ccccc2)N(c2ccccc2)C1=O,red/green cell ratio (normalised),[7],0.91 (inactive)
same,normalised cell number,[7]; [9],0.96
same,normalised cell number,[7]; [10],0.87
O=C(O)c1ccccc1Nc1cccc(C(F)(F)F)c1,red/green cell ratio (normalised),[7],0.85 (inactive)
same,normalised cell number,[7]; [9],1.18
same,normalised cell number,[7]; [10],1
Cc1ccc(NC(=O)c2ccc(CN3CCN(C)CC3)cc2)cc1Nc1nccc(-c2cccnc2)n1,mean signal,[1],251 (inactive)
same,outcome,[4],inactive
same,outcome,[6],inactive
CCCCCCCCNC(C)C(O)c1ccc(SC(C)C)cc1 (stereo not given),red/green cell ratio (normalised),[7],1.4 (inactive)
same,normalised cell number,[7]; [9],0.68
same,normalised cell number,[7]; [10],0.96
CC(C)NNC(=O)c1ccncc1,red/green cell ratio (normalised),[7],0.73 (inactive)
same,normalised cell number,[7]; [9],1.3
same,normalised cell number,[7]; [10],0.95
O=C1Nc2ccc(Cl)cc2[C@@](C#CC2CC2)(C(F)(F)F)O1,mean signal,[1],218 (inactive)
same,outcome,[4],inactive
same,AC50,[6],29.6 µM (active)
Cc1c[nH]c2ccccc12,red/green cell ratio (normalised),[7],0.99 (inactive)
same,normalised cell number,[7]; [9],0.86
same,normalised cell number,[7]; [10],0.85
Cc1c(O)cccc1C(=O)N[C@@H](CSc1ccccc1)[C@H](O)CN1C[C@H]2CCCC[C@H]2C[C@H]1C(=O)NC(C)(C)C,mean signal,[1],243 (inactive)
same,AC50,[4],20.9 µM (active)
same,AC50,[6],20.9 µM (active)
NC(Cc1ccc(Cl)cc1)C(=O)O (stereo not given),red/green cell ratio (normalised),[7],1.13 (inactive)
same,normalised cell number,[7]; [9],0.99
same,normalised cell number,[7]; [10],1.12
C[C@](N)(Cc1ccc(O)cc1)C(=O)O,red/green cell ratio (normalised),[7],0.89 (inactive)
same,normalised cell number,[7]; [9],1.18
same,normalised cell number,[7]; [10],1.05
O=C(O)P(=O)(O)O,red/green cell ratio (normalised),[7],0.82 (inactive)
same,normalised cell number,[7]; [9],1.21
same,normalised cell number,[7]; [10],0.99
Cc1c(Cl)cccc1Nc1ccccc1C(=O)O,red/green cell ratio (normalised),[7],0.86 (inactive)
same,normalised cell number,[7]; [9],1.08
same,normalised cell number,[7]; [10],0.93
Cc1nccn1CC1CCc2c(c3ccccc3n2C)C1=O (stereo not given),mean signal,[1],237 (inactive)
same,outcome,[4],inactive
Cc1cc(C)nc(NS(=O)(=O)c2ccc(N)cc2)n1,red/green cell ratio (normalised),[7],1.29 (inactive)
same,normalised cell number,[7]; [9],1.02
same,normalised cell number,[7]; [10],1.31
Oc1c(Cl)cc(Cl)cc1Sc1cc(Cl)cc(Cl)c1O,red/green cell ratio (normalised),[7],0.99 (inactive)
same,normalised cell number,[7]; [9],1.15
same,normalised cell number,[7]; [10],1.14
NC(=O)NC(=O)Cc1ccccc1,red/green cell ratio (normalised),[7],1.02 (inactive)
same,normalised cell number,[7]; [9],1.19
same,normalised cell number,[7]; [10],1.21
COCCc1ccc(OCC(O)CNC(C)C)cc1 (stereo not given),red/green cell ratio (normalised),[7],0.71 (inactive)
same,normalised cell number,[7]; [9],1.33
same,normalised cell number,[7]; [10],0.95
Nc1ccc(N=Nc2ccccc2)c(N)n1,red/green cell ratio (normalised),[7],0.86 (inactive)
same,normalised cell number,[7]; [9],1.07
same,normalised cell number,[7]; [10],0.92
Cc1cc(=O)n(-c2ccccc2)n1C,red/green cell ratio (normalised),[7],1.02 (inactive)
same,normalised cell number,[7]; [9],1.24
same,normalised cell number,[7]; [10],1.26
CN1CCN(C(c2ccccc2)c2ccccc2)CC1,red/green cell ratio (normalised),[7],1.46 (inactive)
same,normalised cell number,[7]; [9],1.05
same,normalised cell number,[7]; [10],1.54
CCCCCC(C)N (stereo not given),red/green cell ratio (normalised),[7],1.26 (inactive)
same,normalised cell number,[7]; [9],0.94
same,normalised cell number,[7]; [10],1.18

# Reference: PubChem BioAssay
